This is an account of results in PubChem BioAssay AID1008 (NMMLSC, 2008).

In all, about 190,000 compounds went through this assay and about 240 (0.13%) were called active. What follows is part of a selection rich in actives, with near analogues and random picks from the rest. A number with no mark means an inactive call. Rule as the data show it: active = inhibition above about 40%.

The target in the test is Bcl-2-related protein A1 (Homo sapiens) (UniProt Q16548). The experiment in a line: inhibitors of Bim binding to Bfl-1, primary screen, biochemical, multiplexed, bead-based flow cytometry (AID 1008).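 Also: 0% = wells without compound plus tracer and 100% = blocker peptide.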 Particulars: Bim-Bfl-1 binding inhibition, at 10 µM, hits give high values. Background: In flow cytometry, cells or beads pass a laser one at a time.
Sequence of Bcl-2-related protein A1 (Homo sapiens) (Q16548 whole entry, looked up): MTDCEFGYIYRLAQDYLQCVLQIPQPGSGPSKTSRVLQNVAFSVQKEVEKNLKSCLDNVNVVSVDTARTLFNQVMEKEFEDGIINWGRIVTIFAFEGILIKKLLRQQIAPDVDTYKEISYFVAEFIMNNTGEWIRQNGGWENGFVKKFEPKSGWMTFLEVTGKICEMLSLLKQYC
Regarding `O=c1[nH]c(=S)n(C2CC2)c(O)c1/C=N/N1CCOCC1`, the inhibition (commonly the relative decrease from the control value, in per cent) is -14%.

As to `CCOC(=O)C1(Cc2ccc(Cl)cc2)CCN(C(C)CCn2cccn2)CC1` (stereo not given), the inhibition was 0%.

As to `Cc1cccc(-n2c(O)c(/C=N/N3CCOCC3)c(=O)[nH]c2=S)c1`, the inhibition was 41% (active).

Regarding `C=CCn1c(O)c(/C=N/N2CCOCC2)c(=O)[nH]c1=S`, the inhibition is 3%.

Take `N#Cc1ccc(Cn2cc(C(=O)c3ccco3)c3ccccc32)cc1`: the inhibition was -4%.
